This is part of a sample that, as a whole, favours compounds with a hit. Of some 79,000 tested, about 15% had one in any assay. A number with no mark means an inactive call. Activity calls are given as the source filed them. Cut-off read from the data, not from the text of the source: active = growth inhibition above about 70%; inactive = the rest.
Legend:
[1] = NCI Yeast Anticancer Drug Screen. Data for the rad52 strain (AID 147);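 note: 0% = growth of vehicle-treated control cultures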; conditions: S. cerevisiae rad52 mutant growth inhibition, active compounds read high
How it was run: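 Measured: yeast growth inhibition. System: strain with a defined DNA damage repair alteration. Reference: vehicle-treated control cultures.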

[2] = NCI Yeast Anticancer Drug Screen. Data for the wt1 strain (AID 149);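 note: 0% = growth of vehicle-treated wt1 cultures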; conditions: S. cerevisiae wt1 strain (SPY 50644) growth inhibition, active compounds read high
How it was run: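 Each compound is tested on wt1 yeast and the loss of growth versus vehicle gives the inhibition value.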

[3] = NCI Yeast Anticancer Drug Screen. Data for the rad50EPP+ strain (AID 151);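 note: 0% = growth of vehicle-treated control cultures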; conditions: S. cerevisiae rad50 mutant strain, active compounds read high
How it was run: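 One strain with a rad50 alteration (rad50EPP+) was compound-treated, its growth then compared to that of vehicle controls.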

[4] = NCI Yeast Anticancer Drug Screen. Data for the rad50 strain (AID 155);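 note: 0% = growth of vehicle-only cultures of the same strain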; conditions: S. cerevisiae rad50 strain growth inhibition, active compounds read high
How it was run: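 Vehicle-treated cultures provide the reference for the growth inhibition reported for compound-exposed, repair-deficient yeast.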

[5] = NCI Yeast Anticancer Drug Screen. Data for the mec2-1 strain (AID 157); conditions: S. cerevisiae mec2-1 strain, active compounds read high
How it was run: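 Test agents were screened against the mec2-1 yeast strain, with defined DNA repair or cell cycle alteration. Growth was scored as inhibition against vehicle-only controls.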

[6] = NCI Yeast Anticancer Drug Screen. Data for the rad14 strain (AID 159);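 note: 0% = growth of vehicle-treated control cultures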; conditions: S. cerevisiae rad14 strain growth inhibition, active compounds read high
How it was run: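 Inhibition of growth is reported for a repair-deficient yeast mutant following compound treatment, calculated relative to cultures that received vehicle.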

[7] = NCI Yeast Anticancer Drug Screen. Data for the sgs1 mgt1 strain (AID 161);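 note: 0% = growth of cultures given vehicle only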; conditions: S. cerevisiae sgs1 mgt1 strain, active compounds read high
How it was run: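 Read-out: growth inhibition vs vehicle controls. Cells: mutant yeast strain deficient in DNA damage repair.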

[8] = NCI Yeast Anticancer Drug Screen. Data for the CLN2oe strain (AID 163);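 note: 0% = growth of vehicle-only control cultures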; conditions: S. cerevisiae CLN2oe strain, active compounds read high
How it was run: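 Here, growth inhibition in a cell-cycle-altered yeast strain after compound exposure was quantified against vehicle control growth.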

[9] = NCI Yeast Anticancer Drug Screen. Data for the cln2 rad14 strain (AID 165);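 note: 0% = growth equal to vehicle treated cultures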; conditions: S. cerevisiae cln2 rad14 strain, active compounds read high
How it was run: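 Growth of compound-exposed yeast (cln2 rad14 genotype) measured and expressed as inhibition relative to vehicle.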

[10] = NCI Yeast Anticancer Drug Screen. Data for the bub3 strain (AID 167); conditions: S. cerevisiae bub3 mutant strain, active compounds read high
How it was run: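 Mutant yeast screening strain plus compound; vehicle-treated cultures serve as the 0% inhibition reference.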

[11] = NCI Yeast Anticancer Drug Screen. Data for the wt2 strain (AID 169); conditions: S. cerevisiae wt2 strain growth inhibition, active compounds read high
How it was run: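 Genetically defined yeast strains from a DNA-repair/cell-cycle panel were used. Compound-exposed yeast growth was measured, and the inhibition was calculated relative to vehicle treatment.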

[12] = NCI Yeast Anticancer Drug Screen. Data for the mlh1 strain (AID 171);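 note: 0% = growth of vehicle-treated control cultures of the same strain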; conditions: S. cerevisiae mlh1 strain growth inhibition, active compounds read high
How it was run: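 Here the genetically defined yeast mutant is grown with each compound, and the extent to which its growth falls below that of vehicle-exposed cells is reported.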

[13] = NCI Yeast Anticancer Drug Screen. Data for the sgs1 strain (AID 173);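 note: 0% = growth of vehicle-only control cultures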; conditions: S. cerevisiae sgs1 mutant, active compounds read high
How it was run: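 Relative growth inhibition, referenced to vehicle, was determined in a yeast strain with a defined alteration affecting DNA damage repair or cell cycle control after compound exposure.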

[14] = NCI Yeast Anticancer Drug Screen. Data for the mlh1 rad18 strain (AID 175); conditions: S. cerevisiae mlh1 rad18 strain growth inhibition, active compounds read high
How it was run: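 In this whole-cell yeast screen, a strain with altered DNA damage repair is challenged with compound, and its growth is measured against matched vehicle-treated controls.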

[15] = NCI Yeast Anticancer Drug Screen. Data for the rad18 strain (AID 177); conditions: S. cerevisiae rad18 mutant growth inhibition, active compounds read high
How it was run: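 Screen uses a yeast strain with a defined lesion in DNA damage repair; compound effect is read as loss of growth compared to untreated vehicle cultures.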

[16] = at 5.0 µM (retest, dose inferred, filed as 0.5)
[17] = at 50.0 µM (retest, dose inferred, filed as 5.0)

## CC(=O)Oc1ccc(C(=O)c2ccccc2)c(O)c1
[1]; at 1.2 µM
  growth inhibition: -7%
[1]; at 3.7 µM
  growth inhibition: -10%
[1]; at 11.0 µM
  growth inhibition: 2%
[1]; at 33.0 µM
  growth inhibition: 28%
[1]; at 100.0 µM
  growth inhibition: 96% (active)
[2]; at 1.2 µM
  growth inhibition: -2%
[2]; at 3.7 µM
  growth inhibition: -1%
[2]; at 11.0 µM
  growth inhibition: -4%
[2]; at 33.0 µM
  growth inhibition: 10%
[2]; at 100.0 µM
  growth inhibition: 96% (active)
[3]; at 1.2 µM
  growth inhibition: 14%
[3]; at 3.7 µM
  growth inhibition: 20%
[3]; at 11.0 µM
  growth inhibition: 19%
[3]; at 33.0 µM
  growth inhibition: 47%
[3]; at 100.0 µM
  growth inhibition: 85% (active)
[4]; at 1.2 µM
  growth inhibition: -4%
[4]; at 3.7 µM
  growth inhibition: 1%
[4]; [16]
  growth inhibition: 60%
[4]; at 11.0 µM
  growth inhibition: -2%
[4]; at 33.0 µM
  growth inhibition: 32%
[4]; [17]
  growth inhibition: 95% (active)
[4]; at 50.0 µM
  growth inhibition: 70.2% (active)
[4]; at 100.0 µM
  growth inhibition: 96% (active)
[5]; at 1.2 µM
  growth inhibition: -31%
[5]; at 3.7 µM
  growth inhibition: -5%
[5]; [16]
  growth inhibition: 64%
[5]; at 11.0 µM
  growth inhibition: 2%
[5]; at 33.0 µM
  growth inhibition: 26%
[5]; [17]
  growth inhibition: 99% (active)
[5]; at 50.0 µM
  growth inhibition: 50%
[5]; at 100.0 µM
  growth inhibition: 96% (active)
[6]; at 1.2 µM
  growth inhibition: -24%
[6]; at 3.7 µM
  growth inhibition: -20%
[6]; at 11.0 µM
  growth inhibition: -19%
[6]; at 33.0 µM
  growth inhibition: 21%
[6]; at 100.0 µM
  growth inhibition: 92% (active)
[7]; [16]
  growth inhibition: -18%
[7]; [17]
  growth inhibition: 88% (active)
[7]; at 50.0 µM
  growth inhibition: 74.5% (active)
[8]; at 1.2 µM
  growth inhibition: -7%
[8]; at 3.7 µM
  growth inhibition: -9%
[8]; at 11.0 µM
  growth inhibition: -10%
[8]; at 33.0 µM
  growth inhibition: 12%
[8]; at 100.0 µM
  growth inhibition: 96% (active)
[9]; [16]
  growth inhibition: 27%
[9]; [17]
  growth inhibition: 82% (active)
[9]; at 50.0 µM
  growth inhibition: 58.9%
[10]; at 1.2 µM
  growth inhibition: -36%
[10]; at 3.7 µM
  growth inhibition: -38%
[10]; [16]
  growth inhibition: 5%
[10]; at 11.0 µM
  growth inhibition: -58%
[10]; at 33.0 µM
  growth inhibition: -25%
[10]; [17]
  growth inhibition: 88% (active)
[10]; at 50.0 µM
  growth inhibition: 74% (active)
[10]; at 100.0 µM
  growth inhibition: 95% (active)
[11]; at 1.2 µM
  growth inhibition: -3%
[11]; at 3.7 µM
  growth inhibition: 7%
[11]; at 11.0 µM
  growth inhibition: 7%
[11]; at 33.0 µM
  growth inhibition: 21%
[11]; at 100.0 µM
  growth inhibition: 94% (active)
[12]; at 1.2 µM
  growth inhibition: -2%
[12]; at 3.7 µM
  growth inhibition: -1%
[12]; at 11.0 µM
  growth inhibition: 0%
[12]; at 33.0 µM
  growth inhibition: 36%
[12]; at 100.0 µM
  growth inhibition: 96% (active)
[13]; at 1.2 µM
  growth inhibition: 6%
[13]; at 3.7 µM
  growth inhibition: 10%
[13]; at 11.0 µM
  growth inhibition: 13%
[13]; at 33.0 µM
  growth inhibition: 46%
[13]; at 100.0 µM
  growth inhibition: 96% (active)
[14]; [16]
  growth inhibition: 50%
[14]; [17]
  growth inhibition: 98% (active)
[14]; at 50.0 µM
  growth inhibition: 61.8%
[15]; at 1.2 µM
  growth inhibition: 0%
[15]; at 3.7 µM
  growth inhibition: 13%
[15]; at 11.0 µM
  growth inhibition: 17%
[15]; at 33.0 µM
  growth inhibition: 39%
[15]; at 100.0 µM
  growth inhibition: 97% (active)

## Cc1ccc(S(=O)(=O)Nc2ccc3c(c2)C(O)c2ccccc2-3)cc1 (stereo unspecified)
[1]; at 1.2 µM
  growth inhibition: -2%
[1]; at 3.7 µM
  growth inhibition: -1%
[1]; at 11.0 µM
  growth inhibition: 9%
[1]; at 33.0 µM
  growth inhibition: 71% (active)
[1]; at 100.0 µM
  growth inhibition: 59%
[2]; at 1.2 µM
  growth inhibition: -3%
[2]; at 3.7 µM
  growth inhibition: -7%
[2]; at 11.0 µM
  growth inhibition: -7%
[2]; at 33.0 µM
  growth inhibition: 22%
[2]; at 100.0 µM
  growth inhibition: 27%
[3]; at 1.2 µM
  growth inhibition: 4%
[3]; at 3.7 µM
  growth inhibition: 10%
[3]; at 11.0 µM
  growth inhibition: 31%
[3]; at 33.0 µM
  growth inhibition: 38%
[3]; at 100.0 µM
  growth inhibition: 22%
[4]; at 1.2 µM
  growth inhibition: -2%
[4]; at 3.7 µM
  growth inhibition: -3%
[4]; [16]
  growth inhibition: -4%
[4]; at 11.0 µM
  growth inhibition: 6%
[4]; at 33.0 µM
  growth inhibition: 48%
[4]; [17]
  growth inhibition: 10%
[4]; at 50.0 µM
  growth inhibition: 74.5% (active)
[4]; at 100.0 µM
  growth inhibition: 42%
[5]; at 1.2 µM
  growth inhibition: -5%
[5]; at 3.7 µM
  growth inhibition: -3%
[5]; [16]
  growth inhibition: -9%
[5]; at 11.0 µM
  growth inhibition: -5%
[5]; at 33.0 µM
  growth inhibition: 21%
[5]; [17]
  growth inhibition: 7%
[5]; at 50.0 µM
  growth inhibition: 23.1%
[5]; at 100.0 µM
  growth inhibition: 33%
[6]; at 1.2 µM
  growth inhibition: -2%
[6]; at 3.7 µM
  growth inhibition: -3%
[6]; at 11.0 µM
  growth inhibition: 4%
[6]; at 33.0 µM
  growth inhibition: 38%
[6]; at 100.0 µM
  growth inhibition: 23%
[7]; [16]
  growth inhibition: 0%
[7]; [17]
  growth inhibition: 5%
[7]; at 50.0 µM
  growth inhibition: 89.5% (active)
[8]; at 1.2 µM
  growth inhibition: -7%
[8]; at 3.7 µM
  growth inhibition: -10%
[8]; at 11.0 µM
  growth inhibition: -9%
[8]; at 33.0 µM
  growth inhibition: 30%
[8]; at 100.0 µM
  growth inhibition: 30%
[9]; [16]
  growth inhibition: -19%
[9]; [17]
  growth inhibition: 23%
[9]; at 50.0 µM
  growth inhibition: 79.4% (active)
[10]; at 1.2 µM
  growth inhibition: 0%
[10]; at 3.7 µM
  growth inhibition: 0%
[10]; [16]
  growth inhibition: -3%
[10]; at 11.0 µM
  growth inhibition: 2%
[10]; at 33.0 µM
  growth inhibition: 20%
[10]; [17]
  growth inhibition: 12%
[10]; at 50.0 µM
  growth inhibition: 83.3% (active)
[10]; at 100.0 µM
  growth inhibition: 23%
[11]; at 1.2 µM
  growth inhibition: -6%
[11]; at 3.7 µM
  growth inhibition: -7%
[11]; at 11.0 µM
  growth inhibition: -2%
[11]; at 33.0 µM
  growth inhibition: 75% (active)
[11]; at 100.0 µM
  growth inhibition: 43%
[12]; at 1.2 µM
  growth inhibition: -8%
[12]; at 3.7 µM
  growth inhibition: -6%
[12]; at 11.0 µM
  growth inhibition: 2%
[12]; at 33.0 µM
  growth inhibition: 80% (active)
[12]; at 100.0 µM
  growth inhibition: 33%
[13]; at 1.2 µM
  growth inhibition: -1%
[13]; at 3.7 µM
  growth inhibition: -1%
[13]; at 11.0 µM
  growth inhibition: 26%
[13]; at 33.0 µM
  growth inhibition: 86% (active)
[13]; at 100.0 µM
  growth inhibition: 57%
[14]; [16]
  growth inhibition: -6%
[14]; [17]
  growth inhibition: 40%
[14]; at 50.0 µM
  growth inhibition: 91% (active)
[15]; at 1.2 µM
  growth inhibition: -3%
[15]; at 3.7 µM
  growth inhibition: -4%
[15]; at 11.0 µM
  growth inhibition: -4%
[15]; at 33.0 µM
  growth inhibition: 73% (active)
[15]; at 100.0 µM
  growth inhibition: 51%
